# HT1080 IDH1KD tx: toxicity to HT-1080 IDH1 knockdown cells (counter line) | HT-1080 IDH1 knockdown viability, ATP luminescence, 48 h | Potency, µM (titrated, usually from 46.1 µM), inactives show at the highest dose activity, negative = toxicity, hits mostly cytotoxic | 360,000 compounds, 2% hits | AID 686971;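 note: potency is the fitted concentration of half-maximal effect; 0% = DMSO wells and -100% = cell-free medium wells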
#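 % activity derives from luminescence (CellTiter-Glo), normalised to DMSO and no-cell wells. HT-1080-IDH1KD cells, 750/well, had 48 h compound exposure at 37 °C.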
# IL1B secr inh: inflammasome signaling inhibition, IL-1 beta readout | 360,000 compounds, 4.7% hits | activity change, % at 57.5 µM | THP-1 LPS/ATP IL-1B secretion, AlphaLISA, 16 h; active compounds read low; in the data active = activity change below about -50%; inconclusive = mostly about -30% to -49%
#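 THP-1 cells pretreated 1 hr with compounds (up to 57.5 uM final), then stimulated with LPS (250 ng/mL final) plus ATP (1.25 mM final); secreted IL-1B measured by AlphaLISA after 16 hr, decreased signal indicating inhibition.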
# DT40 TDP1 no CPT: qHTS for Inhibitors of human tyrosyl-DNA phosphodiesterase 1 (TDP1): qHTS in cells in absence of CPT. DT40 Tdp1-/- hTDP1 cells, no CPT, ATP luminescence, 48 h. Potency, µM (top dose mostly 46.2 µM), for inactives: at the highest dose activity change, negative = growth inhibition, hits mostly inhibitors. 420,000 compounds, 15% hits. AID 686978, 2013; note: potency is the fitted concentration of half-maximal effect; nearly all actives have a fitted effect of over 55% in size
#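 No-CPT arm: Tdp1-/-;hTDP1 DT40 cells (400/well) plus compounds, incubated ≥48 hr at 37 °C. Readout CellTiter-Glo luminescence.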
# HT1080-NT tox: kills 2HG-producing HT-1080-NT fibrosarcoma cells. HT-1080-NT fibrosarcoma viability, CellTiter-Glo ATP luminescence, 48 h. Potency, µM (top dose mostly 46.1 µM), for the others: top-dose activity, negative = less viability, hits mostly cytotoxic. 360,000 compounds, 1.6% hits. AID 686970;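 note: NT is the 2HG producing partner of a matched IDH1 knockdown line; potency is the fitted concentration of half-maximal effect; 0% = DMSO-treated cells and -100% = media-only wells without cells; nearly all actives have a fitted effect of over 55% in size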
#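 HT-1080-NT; 750 cells/well; 5% FBS RPMI; 48 h compound, 37 degrees C; CellTiter-Glo luminescence; curve fitting and curve-class assignment.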
# ELG1 repair inh: ELG1-dependent DNA repair inhibition | Potency, µM (titrated, usually from 46.1 µM), for the others: top-dose activity change, negative = inhibition, hits mostly inhibitors | HEK293T ELG1-luciferase reporter, luminescence, 16 h; DNA damage induced by 5-fluorouridine | 330,000 compounds, 2.3% hits; note: potency is the fitted concentration of half-maximal effect; nearly all actives have a fitted effect of over 55% in size
#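 Quantitative HTS, concentration-response format. 2,000 cells/well co-treated with 5-fluorouridine and compound, 16 hr in 5% CO2 at 37 °C; ONE-Glo luminescence read after 30 min.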
# DT40 TDP1 CPT: DT40-hTDP1 cell growth loss with CPT; chicken DT40 Tdp1-/-;hTDP1 cells + 20 nM CPT, ATP luminescence, 48 h; Potency, µM (highest dose often 46.2 µM), without a hit: at the top dose activity change, negative = growth inhibition, most hits filed as inhibitors; 420,000 compounds, 12% hits; AID 686979; note: potency is the fitted concentration of half-maximal effect; nearly all actives have a fitted effect of over 55% in size
#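 Cell growth measured by CellTiter-Glo luminescence after a minimum 48 h, 37 C compound exposure with 20 nM CPT in Tdp1-knockout DT40 cells stably expressing hTDP1, seeded 400/well; qHTS titration format.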
# * = called active by the depositor; ? = inconclusive; . = not tested or not shown; [ ] = dose if it differs, or a comment. Sampled rows, rich in hits. Any-hit rate of the full collection: about 19%. Unless noted, calls come from the whole dose curve; as a rule, active = well fitted curve in the direction sought with a large enough effect; inconclusive = small, poorly fitted or top-dose-only effect, or another doubt; inactive = no such curve, though single readings can be large; an effect the other way counts as inactive or inconclusive. Unless noted, % is set by controls: 0 for no effect and ±100 for the full control effect.
SMILES,HT1080 IDH1KD tx,IL1B secr inh,DT40 TDP1 no CPT,HT1080-NT tox,ELG1 repair inh,DT40 TDP1 CPT
CCN(CC)c1ccc(NC(=O)/C=C/c2cc(Br)ccc2OC)cc1,1%,-29,?,0%,2%,?
CCC1CN(CCNC(=O)c2cc(C)nn2CC)Cc2cc(OC)ccc2O1 (stereo not given),.,.,?,.,.,-3%[9.04 µM]
COCOCCn1cc(CN2CCS(=O)(=O)N(Cc3ccc(-c4ccc(F)nc4)cc3)C(C)C2=O)nn1 (stereo not given),7%,12,-19%,19%,.,-1%
COc1cc(NC(=O)Cn2cnc3c(NCc4ccccc4)ncnc32)cc(OC)c1OC,-20%,23,3%,-25%,13%,3%
COc1ccc(CCNC(=O)C/C(C)=N/NC(=O)C23CC4CC(CC(C4)C2)C3)cc1OC,?,-10,7.3µM*,-30%,-2%,?
COc1ccccc1NC(=O)CSc1c2c(nc3ccccc13)CCC2,-26%,?,?,-6%,-4%,?
C[C@@H]1COC(=O)[C@@H](Cc2ccc(F)cc2)C/C=C\C[C@@H](CC(=O)N(CCO)Cc2ccccc2)C(=O)N1,4%,1,?,3%,-23%,?
COc1ccc(NC(=O)CC2C(=O)N(Cc3ccccc3)C(=S)N2CCN2CCOCC2)cc1 (stereo not given),-13%,-9,?,-13%,-5%,?
CC1CCCCC1NS(=O)(=O)c1ccc(S(=O)(=O)NCc2ccncc2)cc1 (stereo not given),?,-22,7.3µM*,0%,?,6.5µM*
CCn1ncc(Br)c1C(=O)Nc1ccc(C(C)C)cc1,-11%,-85*,-21%,-2%,?,3%
COc1ccc(Nc2nc(C)nc3c2nnn3Cc2ccccc2)cc1OC,-13%,-11,23µM*,-14%,9.2µM*,?
Cc1cccc(NC(=O)c2nc[nH]c2C(=O)N2CCc3ccccc3C2)c1,8%,-22,?,4%,?,?
CCOc1ccc(NC(=O)COc2nsnc2N2CCOCC2)cc1,10%,7,13µM*,8%,-11%,16µM*
Nc1ccc2c(c1)C=C/C2=C\c1ccccc1,.,.,?,.,.,3%
COc1ccc(C(=O)c2ccc(Cl)cc2Cl)cc1,-2%,16,?,-3%,14%,-27%
C=CCn1c(O)c(N=NC(=S)Nc2ccccc2C)c2cc(S(=O)(=O)N3CCOCC3)ccc21,?,-1,0.73µM*,?,9%,3.3µM*
CCOc1ccc(OCC)c(NC(=O)C2CCN(S(=O)(=O)c3ccc(Br)s3)CC2)c1,.,.,-12%,.,.,3%
CC1(C)CC(=O)C(CSC(=O)c2ccccc2)C(=O)C1,-15%,-15,13µM*,3%,.,13µM*
c1ccc(-c2ccccc2OCCN2CCCC2)cc1,-1%,?,-11%,-3%,3%,7%
CCN(C(=O)COC(=O)c1cccc(S(=O)(=O)NCc2ccccc2)c1)c1ccccc1,9%,-5,?,7%,-19%,?
COc1ccc(NC(=O)CSc2nc(-c3ccc(OC)c(OC)c3)[nH]c2-c2ccc(C)cc2)cc1,.,.,?,.,.,5.8µM*
Cc1ccc2c(C)c(C(=O)N3CCN(Cc4ccc5c(c4)OCO5)CC3)oc2c1C,-27%,-78*,?,-11%,?,?
CC(C)(C)n1nnnc1C(c1cccs1)N(Cc1ccccc1)Cc1ccco1 (stereo not given),-21%,-20,16µM*,-2%,-21%,?
Cc1ccc(N2CCN(S(=O)(=O)c3cc(Br)cc4c3N(C(=O)C3CC3)CC4)CC2C)cc1 (stereo not given),.,.,16µM*,.,.,13µM*
COc1ccc2[nH]cc(S(=O)(=O)c3ccc(C)c(C)c3)c(=O)c2c1,.,.,-20%,.,.,-13%
SMILES,HT1080 IDH1KD tx,IL1B secr inh,DT40 TDP1 no CPT,HT1080-NT tox,ELG1 repair inh,DT40 TDP1 CPT
Cc1cc(C)c(NC(=O)c2cn3c4c(c(N5CCN(C)CC5)c(F)cc4c2=O)OCC3C)c(C)c1 (stereo not given),5%,-7,?,2%,3%,18µM*
Cc1cc(C)n2c(NCc3ccccc3)c(-c3cc4ccccc4o3)nc2n1,?,10,15µM*,-27%,.,16µM*
Cc1ccc(C(=O)OCC(=O)NNC(=O)c2cccs2)c(O)c1,6%,21,-1%,4%,15%,0%
CCc1ccc(NC(=O)c2ccc3c(=O)n4nc(Nc5ccccc5C)sc4nc3c2)cc1,.,.,13µM*,.,.,23µM*
CCOc1cc(S(=O)(=O)n2cc(-c3ccc(F)cc3)c(N)n2)cc(OCC)c1OCC,-10%,-7,13µM*,-18%,15µM*,?
Cc1cccc(-n2cc(CN3CCN(Cc4nccn4C)CC3)c(-c3cccc(F)c3)n2)c1,?,?,?,-25%,18µM*,?
O=C(c1ccc(=O)n(Cc2ccccc2)n1)N1CCN(C/C=C/c2ccccc2)CC1,-15%,19,?,-3%,16µM*,18µM*
Cc1cc(C)c2c(=O)cc(C(=O)Nc3ccc(S(=O)(=O)N(C)Cc4ccccc4)cc3)oc2c1,.,.,?,.,.,5.8µM*
Cc1cc(C(=O)CSc2nnc(-c3ccc(F)cc3)o2)c(C)n1CC1CCCO1 (stereo not given),-5%,25,21µM*,-10%,?,?
CC1CCCCC1NC(=O)COC(=O)COc1ccccc1F (stereo not given),13%,7,4%,5%,4%,-6%
CSCCC1NC(=S)N(Cc2ccccc2)C1=O (stereo not given),-7%,34,6%,-8%,-4%,2%

# Source: PubChem (National Center for Advancing Translational Sciences (NCATS))
